Results published in ChEMBL document CHEMBL1157539, “Thousands of chemical starting points for antimalarial lead identification” (Nature, 2010).

Columns and labels:
Assay type in all cases: functional
[1] = tested on: Plasmodium falciparum; assay: GSK_TCMDC: Inhibition of Plasmodium falciparum 3D7 in whole red blood cells, using parasite LDH activity as an index of growth. Test compounds present at 2uM
[2] = tested on: Plasmodium falciparum; assay: GSK_TCMDC: Inhibition of Plasmodium falciparum Dd2 in whole red blood cells, using parasite LDH activity as an index of growth. Test compounds present at 2uM
[3] = tested on: HepG2; assay: GSK_TCMDC: Percent inhibition of human HepG2 cell line. Test compounds present at 10uM.

| SMILES | Inhibition [1] [%] | Inhibition [2] [%] | Inhibition [3] [%] |
| --- | --- | --- | --- |
| CCOC(=O)CCCOc1c(OC)cc(Cc2cnc(N)nc2N)cc1OC | 96 | 7 | 10 |
| COc1cc2nc(N3CCC(CNC(=O)c4ccc(-c5ccc(C#N)cc5)cc4)CC3)nc(N)c2cc1OC | 100 | 99 | 21 |
| c1ccc(N2CCN(c3cc(-c4cccnc4)nc(-c4ccncc4)n3)CC2)nc1 | 99 | 22 | 22 |
| O=C(N[C@@H](CC1CCCCC1)C(=O)NC1CCCCCC1)c1ccc(O)c(-c2ccc(Cl)c(Cl)c2)c1 | 99 | 100 | 0 |
| O=C1C(=Cc2c(O)ccc3ccccc23)SC(=NCc2ccccc2)N1Cc1ccccc1 | 98 | 98 | 0 |
| O=C(Nc1ccc(-c2nc3cc4ccccc4cc3[nH]2)cc1)c1cccc(Br)c1 | 100 | 89 | 50 |
| CCc1sc(N2CCN(C)CC2)nc1C(=O)Nc1ccc(F)cc1C(F)(F)F.O=C(O)C(F)(F)F | 100 | 98 | 0 |
| O=C(Nc1cccc(CN2CCCN(CCc3ccccc3)CC2)c1)c1ccc(Cl)c(Cl)c1.O=C(O)C(F)(F)F | 86 | 15 | 41 |
| COc1ccc(Oc2ccccc2CNCC2CCN(CC3CCCCC3)CC2)cc1.O=C(O)C(F)(F)F | 85 | 28 | 34 |
| CCCCc1ccc(S(=O)(=O)Nc2ccc3c(c2)CCN(Cc2c[nH]c4cnccc24)CC3)cc1.O=C(O)C(F)(F)F | 99 | 12 | 41 |
| Cc1ccc(-c2cc(C(=O)Nc3ccc(S(=O)(=O)N4CCOCC4)cc3)[nH]n2)c(O)c1C | 91 | 45 | 18 |
| CC1CC(C)CN(S(=O)(=O)c2cc(C(=O)Nc3cccc([N+](=O)[O-])c3)ccc2Br)C1 (stereo not drawn) | 100 | 68 | 1 |
| O=C(Nc1ccc([N+](=O)[O-])cc1O)Nc1ccccc1Oc1ccccc1 | 92 | 1 | 45 |
| O=C(/C=C/c1ccsc1)N1CCC(CCN2CCC(c3c[nH]c4ccccc34)CC2)CC1 | 88 | 24 | 37 |
| CNc1ccc(CNCc2ccc(-c3ccc(-c4nc5cc(F)ccc5[nH]4)cc3)cc2)cc1.O=C(O)C(F)(F)F | 100 | 95 | 38 |
| CCCC1(NC[C@@H](O)[C@H](Cc2ccccc2)NC(=O)c2cc(NCC)cc(N3CCCCS3(=O)=O)c2)CCCC1.Cl | 100 | 97 | 0 |

| SMILES | Inhibition [1] [%] | Inhibition [2] [%] | Inhibition [3] [%] |
| --- | --- | --- | --- |
| c1csc(-c2nc(NCC3CCCO3)ncc2-c2ccsc2)n1 (stereo not drawn) | 89 | 83 | 0 |
| O=C(O)C(F)(F)F.O=[N+]([O-])c1cccc(CNCC2CCC(CNCc3cccc([N+](=O)[O-])c3)CC2)c1 (stereo not drawn) | 100 | 76 | 39 |
| CN(C)CCCOc1ccccc1CN1CC[C@H](NC(=O)c2ccc(Cl)c(Cl)c2)C1.O=C(O)C(F)(F)F | 94 | 54 | 42 |
| COc1ccc2nc3cc(Cl)ccc3c(NCCCCN)c2c1.Cl | 100 | 62 | 52 |
| Cc1ccc(-c2ccn(Cc3ccc(OCc4ccccc4)cc3)n2)cn1.Cc1ccc(-c2ccnn2Cc2ccc(OCc3ccccc3)cc2)cn1 | 93 | 92 | 1 |
| O=C(Nc1cccc(CN2CCCN(Cc3ccc(O)cc3)CC2)c1)c1cccc(C(F)(F)F)c1.O=C(O)C(F)(F)F | 100 | 71 | 9 |
| CN1CCC(NCc2ccc(-c3cccc(S(=O)(=O)NCC4CCCO4)c3)cc2)CC1.O=C(O)C(F)(F)F (stereo not drawn) | 90 | 0 | 8 |
| CN1CCN(c2ccnc3cc4c(cc23)N(C(=O)Nc2ccc3c(c2)CCCC3=O)CC4)CC1.Cl | 100 | 64 | 5 |
| O=C(NCC1CCN(Cc2cccc(C(F)(F)F)c2)C1)c1cc(-c2cccc(Cl)c2)cs1.O=C(O)C(F)(F)F (stereo not drawn) | 93 | 14 | 15 |
| CCNc1cc(C(=O)N[C@@H](Cc2ccccc2)[C@H](O)CNCc2cccc(-n3ccnc3)c2)cc(N2CCCC2=O)c1.O=C(O)C(F)(F)F | 99 | 96 | 1 |
| CCOC(=O)c1cn(CC)c2cc(N3CCCCC3)c(F)cc2c1=O | 97 | 96 | 0 |
| O=C(c1cccc(-c2cccc(-c3nc4ccccc4[nH]3)c2)c1)N1CCCCC1CN1CCC(O)C1 (stereo not drawn) | 100 | 56 | 66 |
| CCCCCCc1ncc(-c2cc3cc(O)c(-c4ccccc4)cc3oc2=O)s1 | 90 | 63 | 4 |
| O=C(/C=C/c1ccc(Cl)c(Cl)c1)NCCCCCN1CCCC(c2c[nH]c3ccccc23)C1 (stereo not drawn) | 99 | 22 | 25 |
| Br.CC(CCON1C(N)=NC(N)=NC1(C)C)c1ccc(Cl)cc1 (stereo not drawn) | 93 | 97 | 64 |
